Among the data in PubChem BioAssay (EPA / NIEHS) are outcome and AC50 values, retold here.

Structures are written as SMILES. Results filed as inconclusive are left out. Active and inactive are the calls of the source. How the source made its calls, unless noted: active means hit-call score of the fitted dose curve at least 0.9, where 1 is the maximum; inconclusive means response in the unintended direction; inactive means score below 0.9.

Assay [1] is described as follows: TOX21_p53_BLA_p2_viability: Viability Assessment in the Tox21 HCT-116 p53 Agonism Beta-lactamase Assay, Phase 2 (AID 2283591).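 Further: compound exposure lasted 16 h at 37 °C; actives lower the ATP signal meaning cytotoxicity.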 In outline: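 Cytotoxicity readout: CellTiter-Glo ATP luminescence, 30 min at room temperature, after the beta-lactamase read. Cells were HCT116 exposed 16 h at 37C to compounds pin-transferred at 217-fold dilution from DMSO stocks.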
The target of assay [2] is Cellular tumor antigen p53 (Homo sapiens) (UniProt P04637). Nature of the assay: TOX21_p53_BLA_p2_ratio: Tox21 HCT-116 p53 Agonism Beta-lactamase Assay, Ratio, Phase 2 (AID 2283592). In outline: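 In this cell-based reporter format, HCT116 cells were dosed with chemicals delivered from DMSO by 217-fold dilution and incubated 16 h at 37C. Emission at 460 and 530 nm after 2 h CCF4-AM loading provided the ratio, fitted upward versus DMSO.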

Assay [3] is described as follows: TOX21_p53_BLA_p3_viability: Viability Assessment in the Tox21 HCT-116 p53 Agonism Beta-lactamase Assay, Phase 3 (AID 2283593).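 Further: cells exposed to compound for 16 h before reading.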 The essentials:
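Cellular ATP was quantified by CellTiter-Glo luminescence, read after 30 min at room temperature. Beforehand, HCT116 cells (4000/well) received compound 5 h post-seeding, 217-fold diluted from DMSO, then incubated 16 h at 37C.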

Assay [4] is described as follows: TOX21_p53_BLA_p4_viability: Viability Assessment in the Tox21 HCT-116 p53 Agonism Beta-lactamase Assay, Phase 4 (AID 2283597).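 Further: hits lower the luminescence signal meaning cytotoxicity.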 The essentials: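 We seeded HCT116 p53 reporter cells at 4000/well and waited 5 h. We then added compounds in DMSO at a 217-fold dilution and incubated for 16 h. Viability was read as CellTiter-Glo luminescence after 30 min at RT.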
Assay [5] concerns the target Cellular tumor antigen p53 (Homo sapiens) (UniProt P04637). Nature of the assay: TOX21_p53_BLA_p5_ratio: Tox21 HCT-116 p53 Agonism Beta-lactamase Assay, Ratio, Phase 5 (AID 2283599). The essentials:
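Beta-lactamase reporter ratio (blue 460 nm over green 530 nm, 405 nm excitation) after 2 h CCF4-AM loading, in HCT-116 cells exposed 16 h at 37 C to compounds pinned at 217-fold dilution. Increases relative to DMSO baseline scored.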

A short description of assay [6]: TOX21_p53_BLA_p5_viability: Viability Assessment in the Tox21 HCT-116 p53 Agonism Beta-lactamase Assay, Phase 5 (AID 2283600). The essentials: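 Compounds, pinned from DMSO at 217-fold dilution, were left on the cells for 16 h. The viability endpoint was ATP content measured by CellTiter-Glo luminescence, where falling signal reflects cytotoxicity.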
Assay [7] addresses Cellular tumor antigen p53 (Homo sapiens) (UniProt P04637). Briefly: TOX21_p53_BLA_p4_ratio: Tox21 HCT-116 p53 Agonism Beta-lactamase Assay, Ratio, Phase 4 (AID 2283601). The essentials:
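Signal is the blue/green (460nm/530nm) ratio of cleaved versus uncleaved CCF4-AM substrate, read after 2 h substrate loading. Cells were HCT116 carrying the p53-responsive beta-lactamase reporter, dosed 16 h at 37C, 5% CO2; CellTiter-Glo measured in parallel.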

Assay [8] in a line: CCTE_Harrill_HTTr_Viability_MCF7: CCTE's 6-hour Cell Viability Assessment for the High-Throughput Transcriptomics (HTTr) Platform, in MCF-7 cells cultured in DMEM + 10% fetal bovine serum, Harrill Lab (AID 2284010; active means hit-call score of the fitted dose curve at least 0.9, where 1 is the maximum; inactive means score below 0.9). The essentials: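 MCF-7 cells in DMEM + 10% FBS, 384-well, exposed 6 h to an eight-point dilution series. Membrane integrity scored by high-content imaging of propidium iodide exclusion; bidirectional fit versus DMSO.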

Assay [9] is described as follows: CCTE_Harrill_HTTr_Apoptosis_MCF7: CCTE's 6-hour Apoptosis Assessment for the High-Throughput Transcriptomics (HTTr) Platform, in MCF-7 cells cultured in DMEM + 10% fetal bovine serum, Harrill Lab (AID 2284011; active means hit-call score of the fitted dose curve at least 0.9, where 1 is the maximum; inactive means score below 0.9). In outline:
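Read-out: CellEvent Caspase 3/7 Green signal by high content imaging, gain-of-signal indicating apoptosis. MCF-7 cells, DMEM + 10% FBS, eight-point dilution series, 6 h exposure. Curves fitted bidirectionally relative to DMSO negative control.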

A short description of assay [10]: CCTE_Harrill_HTTr_CellCount_MCF7: CCTE's Cell Proliferation Assessment for the High-Throughput Transcriptomics (HTTr) Platform, Harrill Lab (AID 2284012).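 Further: cells exposed to compound for six hours; intended direction is loss of nuclei count meaning fewer cells.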 The essentials:
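MCF7 cells exposed 6 hours to an eight-point dilution series; Hoechst-stained nuclei counted by high-content imaging. Bidirectional curve fitting against DMSO baseline.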

Assay [11] deals with Thyroid hormone receptor alpha (Rattus norvegicus) + Thyroid hormone receptor beta (Rattus norvegicus) (UniProt P18113+P63059). Nature of the assay: TOX21_TR_LUC_GH3_Antagonist_Followup: Tox21 GH3 Thyroid Hormone Receptor Antagonism Luciferase Follow-Up Assay (AID 2283942). In outline: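 Confirmatory qHTS, antagonist mode: T3 (1.0 nM final) + test cpd, 15 conc, 92 uM–5nM final, GH3 rat pituitary line, 24 h, 37C. Luc reporter, RLU vs DMSO.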

The target in the next assay is THRA (gene 7067) (UniProt P10827). Nature of the assay: TOX21_TRA_COA_Antagonist_Followup_ratio: Tox21 Thyroid Hormone Receptor alpha Antagonism through Coactivator Recruitment Follow-Up Assay, Ratio (AID 2283953). In outline: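 520:495 nm emission ratio (excitation 340 nm) reports fluorescein-SRC-2 peptide recruitment to GST-TRα LBD by TR-FRET with Tb anti-GST antibody. Values were normalized to DMSO (0%) and T3 control wells (100%); loss of signal indicated antagonism.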

Assay [12] in a line: TOX21_TR_RXR_BLA_Antagonist_Followup_viability: Viability Assessment in the Tox21 Thyroid Hormone Receptor beta Retinoid X Receptor alpha (RXRa) Antagonism Beta-lactamase (BLA) Follow-Up Assay (AID 2283979). The essentials:
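Follow-up compounds (11 concentrations, triplicate) were incubated 16 h at 37C/5% CO2 with HEK293T RXRa-bla cells seeded at 2,500/well in charcoal-stripped-serum medium. ATP content by CellTiter-Glo luminescence gave viability; curves fitted in both directions against DMSO.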

Sequence of Cellular tumor antigen p53 (Homo sapiens) (P04637 whole entry, looked up): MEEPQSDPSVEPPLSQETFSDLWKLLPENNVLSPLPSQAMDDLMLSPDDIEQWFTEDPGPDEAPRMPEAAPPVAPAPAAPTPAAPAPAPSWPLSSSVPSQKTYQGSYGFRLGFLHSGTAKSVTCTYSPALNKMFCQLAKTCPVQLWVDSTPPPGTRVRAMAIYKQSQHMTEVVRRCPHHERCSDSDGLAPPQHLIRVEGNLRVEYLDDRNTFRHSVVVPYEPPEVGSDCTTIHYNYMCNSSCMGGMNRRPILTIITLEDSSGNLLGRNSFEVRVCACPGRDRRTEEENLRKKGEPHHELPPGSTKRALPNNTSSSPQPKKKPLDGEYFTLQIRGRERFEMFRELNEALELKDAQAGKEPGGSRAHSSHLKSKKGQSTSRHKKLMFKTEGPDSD
Sequence of THRA (gene 7067) (P10827 whole entry, looked up, the tested form may be a part): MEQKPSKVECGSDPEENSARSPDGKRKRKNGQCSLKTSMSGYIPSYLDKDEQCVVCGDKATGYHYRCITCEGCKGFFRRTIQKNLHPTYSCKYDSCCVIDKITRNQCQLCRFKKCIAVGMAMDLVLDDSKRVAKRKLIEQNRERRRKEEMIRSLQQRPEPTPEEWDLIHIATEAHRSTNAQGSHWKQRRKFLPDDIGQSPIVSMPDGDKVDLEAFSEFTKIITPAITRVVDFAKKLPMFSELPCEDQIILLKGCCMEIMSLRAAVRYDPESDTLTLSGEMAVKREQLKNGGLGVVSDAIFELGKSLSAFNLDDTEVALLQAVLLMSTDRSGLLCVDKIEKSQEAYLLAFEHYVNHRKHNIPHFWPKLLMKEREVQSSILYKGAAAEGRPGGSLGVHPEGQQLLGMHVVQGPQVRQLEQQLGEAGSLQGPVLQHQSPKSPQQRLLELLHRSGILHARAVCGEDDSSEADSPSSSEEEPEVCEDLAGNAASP

Consider `Nc1nc(-c2ccccc2)c(Br)c(=O)[nH]1`, for which the result in [1], in [2], in assay [3], in [4], in assay [5] and in assay [6] was inactive. For the same compound, the result in assay [7] was inactive.
Consider `NC(N)=NC(=O)Cc1c(Cl)cccc1Cl`, for which the compound was classed as inactive in [1], in [2], in assay [3], in assay [4], in assay [5] and in assay [6]. For the same compound, the outcome in assay [7] was inactive.
`CCCCC(CC)COC(=O)C(C#N)=C(c1ccccc1)c1ccccc1` (stereo unspecified): the outcome in assay [1], in assay [2], in assay [3], in [4], in assay [5] and in assay [6] was inactive. The result in assay [7] was inactive.
In the case of `CC(C)OC(=O)C(C)N(C(=O)c1ccccc1)c1ccc(F)c(Cl)c1` (stereo unspecified), the compound was called inactive in assay [1], in [2], in assay [3], in [4], in [5] and in assay [6]. The result in assay [7] was inactive.
As to `Cc1cc(-c2ccc(N=Nc3ccc4c(S(=O)(=O)O)cc(S(=O)(=O)O)c(N)c4c3O)c(C)c2)ccc1N=Nc1ccc2c(S(=O)(=O)O)cc(S(=O)(=O)O)c(N)c2c1O`, the compound was called inactive in assay [1], in [2], in assay [3], in assay [4], in assay [5] and in [6]. In addition, the result in assay [7] was inactive.
As to `CN(C)C/C=C(/c1ccc(Br)cc1)c1cccnc1`, the call in assay [1], in [2], in assay [3], in assay [4], in assay [5] and in [6] was inactive. In addition, the outcome in assay [7] was inactive.
As for `CC(=O)CCc1ccc(OC(C)=O)cc1`, the result in [1], in [2], in assay [3], in [4], in assay [5] and in assay [7] was inactive.
Turning to `C=Cc1ccccc1`, the compound was called inactive in assay [1], in assay [2], in assay [3], in assay [4], in [5] and in [6]. Also, in assay [7], the result was inactive.
With `O=C(O)c1ccc(OCCCOc2ccc(C(=O)O)cc2)cc1`, the compound was called inactive in [1], in assay [2], in assay [3], in assay [4], in assay [5] and in assay [6]. Further, the result in [7] was inactive.
As to `CC(C)c1cc2c(cc1S(=O)(=O)O)[C@@]1(C)CCC[C@@](C)(C(=O)O)[C@@H]1CC2`, the result in [1], in assay [2], in assay [3], in [4], in assay [5] and in [7] was inactive.
As to `CC1Cc2ccccc2N1NC(=O)c1ccc(Cl)c(S(N)(=O)=O)c1` (stereo unspecified), the call in assay [1], in assay [2], in assay [3], in assay [4], in assay [5] and in assay [6] was inactive. In addition, the outcome in [7], in [8], in [9] and in [10] was inactive.
Take `Cc1c(O)c(=O)ccn1C`: the compound was classed as inactive in assay [1], in assay [2], in assay [3], in [4], in [5] and in [6]. In [7], the result was inactive.
As for `O=Cc1ccc([N+](=O)[O-])cc1`, the result in assay [1], in [2], in [3], in assay [4], in [5] and in [7] was inactive.
For `CC(=O)[C@H]1CC[C@H]2[C@@H]3C=CC4=CC(=O)CC[C@@]4(C)[C@@H]3CC[C@]12C`, the compound was classed as inactive in [1], in [2], in assay [3], in assay [4], in assay [5] and in assay [6]. Also, the result (in assay [7]; in [11]; with THRA (gene 7067); in assay [12]) was inactive.
Broadly, the AC50 is the concentration giving half of the maximal activity seen. On to `O=C(c1ccccc1)c1ccc2n1CCC2C(=O)O` (stereo unspecified), for which the compound was called inactive in assay [1], in [2], in assay [3], in assay [4] and in assay [5]. For the same compound, in [7], the AC50 is 43.6 µM (active).
In the case of `CC(C)Cc1ccc(CC(=O)O)cc1`, the outcome in [1], in assay [2], in assay [3], in assay [4], in assay [5] and in assay [7] was inactive.
Take `CC(C)(Oc1ccc(C2CCCc3ccccc32)cc1)C(=O)O` (stereo unspecified): the result in [1], in assay [2], in assay [3], in assay [4] and in assay [6] was inactive.
Turning to `CC(C)(C)NC[C@H](O)COc1ccccc1C1CCCC1`, the outcome in assay [1], in assay [2], in assay [3], in assay [4], in assay [5] and in assay [7] was inactive.
Regarding `CC(=O)Nc1cccc(O)c1`, the compound was classed as inactive in [1], in assay [2], in [3], in [4], in assay [5] and in [6]. Further, the result in assay [7] was inactive.
As to `CC(C(O)c1ccccc1)N(C)CCOC(c1ccccc1)c1ccccc1` (stereo unspecified), the outcome in assay [1], in assay [2], in [3] and in assay [6] was inactive. Also, in assay [4], the AC50 was 42.2 µM (active).
On to `O=[N+]([O-])c1ccc(CCO)cc1`, for which the outcome in [1], in [2], in assay [3], in [4], in [5] and in assay [7] was inactive.
`CCOc1ccc(NC(C)=O)cc1N`: the call in [1], in assay [2], in assay [3], in assay [4], in [5] and in assay [6] was inactive. For the same compound, the outcome in assay [7] was inactive.
As for `COC(=O)C1=C(C)NC(C)=C(C(=O)O[C@@H]2CCCN(Cc3ccccc3)C2)[C@@H]1c1cccc([N+](=O)[O-])c1`, the result in assay [1], in assay [2], in assay [3], in assay [4], in [5] and in [6] was inactive. Moreover, in assay [7], the outcome was inactive.
Turning to `C=CCN1C[C@H](C(=O)N(CCCN(C)C)C(=O)NCC)C[C@@H]2c3cccc4[nH]cc(c34)C[C@H]21`, the result in assay [1], in [2], in assay [3], in assay [4], in assay [5] and in assay [6] was inactive. In addition, the result in assay [7] was inactive.
As to `CCOC(=O)c1cnc2c(cnn2CC)c1NN=C(C)C`, the compound was classed as inactive in [1], in assay [2], in [3], in assay [4], in assay [5] and in assay [6]. Further, the result in assay [7] was inactive.
In the case of `C=CCONC(CCC)=C1C(=O)CC(C)(C)C(C(=O)OC)=C1O`, the compound was classed as inactive in [1], in [2], in assay [3], in [4], in assay [5] and in assay [7].
